Screening results from PubChem BioAssay.
This excerpt belongs to a sample that is enriched for hits.
mHTT CaM bind – inhibitors of human mutant huntingtin-calmodulin interaction. inhibition, % at 15 µM. AID 1671202. hit rate 3.6% among 190,000. AlphaScreen His-mHTT/GST-CaM binding, luminescence;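 further: 0% = both proteins with DMSO and 100% = one protein alone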
Pf apPOL block – Pf-apPOL DNA polymerase inhibition; Recombinant Pf-apPOL, molecular beacon fluorescence, 1.5 h; inhibition, % at 10 µM; hit rate 0.25% among 210,000
* hit, by the source's call; . = no result shown. No stated cut-off is given here; in the data, active means inhibition above about 50%; inactive means the rest.

SMILES | mHTT CaM bind | Pf apPOL block
CC(=O)Nc1ccc(NC(=O)c2c(-c3ccccc3Cl)noc2C)cc1 | 0 | 8
Cc1ccc(C2CC(c3cccs3)n3ncnc3N2)cc1 (stereo not drawn) | 4 | -2
CCC(CC)C(=O)N1CCc2c(c(-c3nc(C)no3)nn2C)C1 | -3 | -2
COc1ccc(C2C=C(c3cccc(NC(C)=O)c3)Nc3ncnn32)c(OC)c1 (stereo not drawn) | 4 | 83*
Cc1ccc(Oc2ncccc2NC(=O)CN2CCC(NC(=O)c3ccccc3)CC2)c2c1CCC2 | . | -8
O=C(CCc1c[nH]c2ccccc12)N1CCn2cnnc2C1 | -7 | -3
CCNc1ccc(Br)cc1-c1nc2ccccc2n(CC)c1=O | 52* | -1
CCN(CC)S(=O)(=O)c1ccc2oc(C(=O)Nc3ccc(F)c(F)c3)c(C)c2c1 | 8 | -6
CCC(=O)N1N=C(CC)CC1(O)c1ccc(Br)cc1 (stereo not drawn) | 6 | -4
O=C(NCCc1c[nH]c2ccccc12)c1cc2n(n1)C(C(F)(F)F)CC(c1ccco1)N2 (stereo not drawn) | 62* | -2
O=C(NC(Nc1ccc([N+](=O)[O-])cc1)C(Cl)(Cl)Cl)c1ccc([N+](=O)[O-])cc1 (stereo not drawn) | 79* | -1
COc1ccccc1NC(=O)C1c2cc(OC)c(OC)cc2C(=O)N(C)C1c1cccnc1 (stereo not drawn) | 1 | -2
Cc1cc(C)c(S(=O)(=O)N2CCCC(C)(C(=O)NCc3ccc(F)cc3)C2)c(C)c1 (stereo not drawn) | 91* | -4
COc1ccc(CCNC(=O)C(=O)Nc2c(C)cccc2C)cc1 | -4 | 4
COc1ccc(OC)c(NC(=O)C2CN(S(=O)(=O)C3CC3)CC23CCCCC3)c1 (stereo not drawn) | 15 | -2
O=C(O)c1cc([N+](=O)[O-])c(N2CCN(c3cccc(C(F)(F)F)c3)CC2)c([N+](=O)[O-])c1 | 47 | 84*
Oc1ccc(/C=C/c2nc(-c3ccccc3O)n(-c3ccccc3)n2)c(O)c1 | 96* | -77
COc1cc2c(cc1OC)C(COc1cccc(C(F)(F)F)c1)N(C(=O)C(C)C)CC2 (stereo not drawn) | 96* | -1
CCOc1cc(C(=O)Nc2ccc([N+](=O)[O-])cc2Br)cc(OCC)c1OCC | -6 | -12
CCNc1cc(N2CCC(CCC(=O)N(C)Cc3ccccc3)CC2)ncn1 | 14 | -4
O=C1c2ccccc2-c2onc3ccc(Cl)c1c23 | 30 | -4
CCn1cc(C(=O)NCc2ccc(OC)cc2)c2c3ccccc3n(C)c2c1=O | 4 | -1
COc1ccccc1N1CCN(S(=O)(=O)c2ccc3[nH]c4c(c3c2)CCCC4)CC1 | 50* | -5
CCCC(=O)Nc1ccc(NC(=O)c2ccc(C)cc2)cc1 | 5 | -4
O=C(NCCCN1CCCC1)C1CC(=O)N(C2CCCC2)C1 (stereo not drawn) | 5 | -2
SMILES | mHTT CaM bind | Pf apPOL block
CCOC(=O)N1CCN(C(=O)CCc2csc(NC(=O)c3ccc(F)cc3)n2)CC1 | -15 | -8
NNc1nc(Nc2ccccc2)nc(N2CCOCC2)n1 | 98* | -1
CC(C)Cc1nc(SCC(=O)Nc2ccc(S(N)(=O)=O)cc2)n[nH]1 | -5 | 62*
Cn1c(/C=C/c2ccc([N+](=O)[O-])o2)nc2ccccc2c1=O | 3 | -4
CCOc1cccc(N2C(=O)CC(N3CCN(CC)CC3)C2=O)c1 (stereo not drawn) | 2 | 2
COc1cc(-c2nc3cc(C(C)(C)C)ccc3o2)ccc1O | 56* | 2
COc1cc(C2C(C#N)=C(N)Oc3c2[nH]c(=O)[nH]c3=O)cc(OC)c1OC (stereo not drawn) | -4 | 97*
CS(=O)(=O)N(CC(=O)N1CCCCC1)c1cc(C(F)(F)F)ccc1Cl | -3 | -4
CC(C)(C)c1ccc(Cn2c(N)nc3ccccc32)cc1 | 89* | -4
Clc1nc(C(Cl)(Cl)Cl)nc2ccccc12 | 100* | 2
CCN1CCn2c(nc3cc(C(=O)Nc4ccc(C)c(F)c4)ccc32)C1=O | -9 | 0
CCC(=O)NC(c1ccco1)c1cc(Cl)c2cccnc2c1O (stereo not drawn) | 100* | 6
Cc1ccc2c(c1)NC1(CCN(C(=O)c3cccc(F)c3)CC1)c1cccn1-2 | 62* | 1
COc1cc(C2C(C#N)=C(N)Oc3c2oc(CO)cc3=O)c([N+](=O)[O-])cc1OC (stereo not drawn) | 22 | 4
O=C(C=CNc1cccc(O)c1)c1ccc(Br)cc1 | 8 | -9
Cc1nc(-c2ccncc2)nc2c1CCC(=O)N2Cc1ccncc1 | 6 | 14
O=C(NCc1ccco1)C1CCCN(c2nnc3ccc(Cl)cn23)C1 (stereo not drawn) | 16 | 13
O=C(O)Cn1c2ccccc2c2nnc(SCC(=O)Nc3cccc(Br)c3)nc21 | 25 | -3
COc1ccccc1NC(=O)N1CC(C)Oc2ccc(C)cc21 (stereo not drawn) | -2 | -4
CCCCC1(CC(=O)Nc2ccc(F)cc2)C(=O)N(c2ccccc2)N(c2ccccc2)C1=O | 98* | -1
O=C(COc1ccc(F)cc1)Nc1nnc(C2CC(=O)N(c3ccc(F)cc3)C2)o1 (stereo not drawn) | 68* | -2
Cc1c(Cl)cccc1NC(=O)N1CCc2nc(-c3ccc(F)cc3)ncc2C1 | -6 | -1
COc1cc(C(CCN2CCCCC2)c2c(OC)cc(OC)c3c2OC(=O)CC3c2ccc(N(C)C)cc2)cc(OC)c1OC (stereo not drawn) | 78* | -9
COc1ccc(N2CCN(CC(O)COc3ccc(Cl)cc3C)CC2)cc1 (stereo not drawn) | 76* | -2
COc1ccc(OC)c(Nc2nc(-c3ccncc3)cs2)c1 | 6 | -10
SMILES | mHTT CaM bind | Pf apPOL block
O=C(c1ccc(F)cc1)N1CCCCCC1 | -7 | 9
Cc1ccc([N+](=O)[O-])cc1NC(=O)COc1ccccc1Br | -5 | -1
C=CCn1c(SCC(=O)N2CCOCC2)nc2sc3c(c2c1=O)CCC3 | 7 | -2
CCc1ccc(NC(=O)N2CCn3cccc3C2Cc2ccccc2)cc1 (stereo not drawn) | 18 | -2
COc1ccc(CC(=O)N2CCc3cn(C)c4cccc(c34)C2)cc1 | 57* | -2
Cc1cccc(C(=O)N2CCN(C(=O)c3cccc(C)c3)CC2)c1 | -11 | 0
Cc1ccc([N+](=O)[O-])cc1S(=O)(=O)Nc1cccc(C(=O)O)c1 | -2 | 0
Cc1cc(Cl)ccc1OCC(=O)Nc1cccc([N+](=O)[O-])c1 | 0 | -19
CCN(CC)C1=C(n2nnc3ccccc32)C(=O)c2ccccc2C1=O | 27 | -6
O=C(CN1CCC2(CC1)N=C(c1ccc(F)cc1)C(=O)N2)Nc1ccccc1 | -5 | -5
CCOc1ccc2nc(N3CCCCC3)sc2c1 | -7 | -1
COc1ccc(-c2csc(NCc3ccccc3)n2)cc1 | 23 | .
O=C(Nc1c2c(nn1-c1ccc(F)cc1)CS(=O)C2)c1ccco1 (stereo not drawn) | 3 | -4
O=C(Cc1cccc(F)c1)N1CCC2(C1)C(=O)Nc1ccccc12 (stereo not drawn) | 7 | -2
